In one assay the target is POU1 (OCT1 POU domain) (human, UniProt P14859 260-458). Description: EMSA-SELEX-seq; no BOB1; 20 mM Tris-HCl pH 7.6, 140 mM NaCl, 10% glycerol, 0.5 mM EDTA, 0.05% Triton X-100, 0.1 mg/mL BSA, 0.1 mg/mL poly(dI-dC), 5 mM DTT, room temperature, 20 min; high values mean tight binding. Particulars: protein: recombinant; dsDNA, one strand shown. The essentials:
(§1)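 Tagged POU-domain proteins were expressed in E. coli BL21, purified under denaturing conditions and renatured. Then 30 ng was mixed with 300 ng of a PCR-amplified double-stranded random 35-nt library, with or without 28 ng coactivator protein, in 20 μL Tris–HCl pH 7.6 binding buffer for 20 min at RT. Complex bands were cut from native 6% PAGE, eluted and PCR-amplified over four rounds, then Illumina-sequenced. Binding preference is the percentage of sequenced 8-mers matching a motif pattern.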
POU1 (OCT1 POU domain), sequence (P14859 260-458): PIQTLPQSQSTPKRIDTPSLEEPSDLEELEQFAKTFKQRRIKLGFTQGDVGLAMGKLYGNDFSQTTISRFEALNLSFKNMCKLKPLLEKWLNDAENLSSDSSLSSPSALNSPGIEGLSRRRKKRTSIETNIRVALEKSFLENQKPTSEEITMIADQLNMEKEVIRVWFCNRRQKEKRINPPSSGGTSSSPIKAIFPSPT
For ACCGTAAG, the binding signal is 0.0191 % of ANNNNAAN 8-mers.

ACGTCAAC: the binding signal is 0.013 % of ANNNNAAN 8-mers.

Turning to AAGCAAAG, the binding signal is 0.0847 % of ANNNNAAN 8-mers.

For the sequence AGGCTAAC, the binding signal was 0.013 % of ANNNNAAN 8-mers.

In the case of AGAAAAAT, the binding signal is 0.0946 % of ANNNNAAN 8-mers.

Regarding AGGGGAAC, the binding signal was 0.0416 % of ANNNNAAN 8-mers.

With AAAACAAA, the binding signal is 0.158 % of ANNNNAAN 8-mers.

As for ACACTAAG, the binding signal is 0.0179 % of ANNNNAAN 8-mers.

For ATTTGAAT, the binding signal is 1.84 % of ANNNNAAN 8-mers.

In the case of AGAACAAT, the binding signal is 0.0378 % of ANNNNAAN 8-mers.

For the sequence AAGAAAAA, the binding signal was 0.0934 % of ANNNNAAN 8-mers.

For the sequence ATGTCAAA, the binding signal is 0.0744 % of ANNNNAAN 8-mers.

In the case of ATAATAAC, the binding signal was 0.0873 % of ANNNNAAN 8-mers.

AAATGAAG: the binding signal was 0.17 % of ANNNNAAN 8-mers.

As for AGTGCAAC, the binding signal is 0.0118 % of ANNNNAAN 8-mers.

As for AATTTAAT, the binding signal is 0.306 % of ANNNNAAN 8-mers.

AGAGCAAC: the binding signal is 0.0133 % of ANNNNAAN 8-mers.

ACTTGAAG: the binding signal was 0.0198 % of ANNNNAAN 8-mers.

Turning to ATCATAAA, the binding signal is 0.0736 % of ANNNNAAN 8-mers.

On to ACGGGAAT, for which the binding signal is 0.0641 % of ANNNNAAN 8-mers.

As for ATGAAAAA, the binding signal was 0.149 % of ANNNNAAN 8-mers.

Consider ACTGAAAA, for which the binding signal was 0.0313 % of ANNNNAAN 8-mers.

For the sequence ACCTCAAA, the binding signal was 0.0149 % of ANNNNAAN 8-mers.

On to ACACGAAC, for which the binding signal is 0.0114 % of ANNNNAAN 8-mers.

As to ATTCAAAT, the binding signal was 1.58 % of ANNNNAAN 8-mers.

Consider AACCGAAT, for which the binding signal was 0.0412 % of ANNNNAAN 8-mers.

Take ACGGTAAA: the binding signal was 0.0389 % of ANNNNAAN 8-mers.

Turning to ACGTTAAT, the binding signal was 0.112 % of ANNNNAAN 8-mers.

ACCGTAAC: the binding signal is 0.0118 % of ANNNNAAN 8-mers.

As to ACTAGAAG, the binding signal is 0.0229 % of ANNNNAAN 8-mers.

Turning to ATAGCAAC, the binding signal is 0.0183 % of ANNNNAAN 8-mers.

Turning to ACGTAAAA, the binding signal was 0.0648 % of ANNNNAAN 8-mers.

In the case of AGTCGAAT, the binding signal is 0.061 % of ANNNNAAN 8-mers.

In the case of ATAGAAAG, the binding signal was 0.0461 % of ANNNNAAN 8-mers.

As to ACTACAAT, the binding signal is 0.0309 % of ANNNNAAN 8-mers.

Take ACACTAAA: the binding signal was 0.0256 % of ANNNNAAN 8-mers.

On to AGGAAAAG, for which the binding signal was 0.1 % of ANNNNAAN 8-mers.

Turning to ACTCTAAT, the binding signal is 0.0488 % of ANNNNAAN 8-mers.

ACCTCAAT: the binding signal was 0.0202 % of ANNNNAAN 8-mers.

The target of another assay is T1, POU2 (OCT2 POU domain) (human, UniProt P09086 175-386).
T1 sequence: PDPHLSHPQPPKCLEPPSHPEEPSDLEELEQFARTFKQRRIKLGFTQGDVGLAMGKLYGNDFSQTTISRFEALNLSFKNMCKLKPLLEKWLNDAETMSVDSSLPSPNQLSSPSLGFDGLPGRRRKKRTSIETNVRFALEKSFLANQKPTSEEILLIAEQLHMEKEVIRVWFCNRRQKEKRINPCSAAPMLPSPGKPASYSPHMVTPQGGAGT
Described as above. Particulars: protein: recombinant; dsDNA, one strand shown. The essentials:
as §1
As for ACCGTAAG, the binding signal is 0.0155 % of ANNNNAAN 8-mers.

Take ACGTCAAC: the binding signal was 0.0173 % of ANNNNAAN 8-mers.

Take AAGCAAAG: the binding signal was 0.0501 % of ANNNNAAN 8-mers.

For AGGCTAAC, the binding signal is 0.023 % of ANNNNAAN 8-mers.

Turning to AGAAAAAT, the binding signal was 0.0886 % of ANNNNAAN 8-mers.

Take AGGGGAAC: the binding signal was 0.0414 % of ANNNNAAN 8-mers.

With AAAACAAA, the binding signal was 0.119 % of ANNNNAAN 8-mers.

For ACACTAAG, the binding signal is 0.0219 % of ANNNNAAN 8-mers.

As to ATTTGAAT, the binding signal was 1.5 % of ANNNNAAN 8-mers.

AGAACAAT: the binding signal is 0.0414 % of ANNNNAAN 8-mers.

Consider AAGAAAAA, for which the binding signal was 0.0921 % of ANNNNAAN 8-mers.

Turning to ATGTCAAA, the binding signal is 0.0673 % of ANNNNAAN 8-mers.

As to ATAATAAC, the binding signal is 0.101 % of ANNNNAAN 8-mers.

Consider AAATGAAG, for which the binding signal is 0.188 % of ANNNNAAN 8-mers.

As to AGTGCAAC, the binding signal was 0.0219 % of ANNNNAAN 8-mers.

AATTTAAT: the binding signal is 0.333 % of ANNNNAAN 8-mers.

Regarding AGAGCAAC, the binding signal was 0.0115 % of ANNNNAAN 8-mers.

For ACTTGAAG, the binding signal is 0.0236 % of ANNNNAAN 8-mers.

Consider ATCATAAA, for which the binding signal is 0.0944 % of ANNNNAAN 8-mers.

Turning to ACGGGAAT, the binding signal was 0.0725 % of ANNNNAAN 8-mers.

As for ATGAAAAA, the binding signal is 0.123 % of ANNNNAAN 8-mers.

Take ACTGAAAA: the binding signal was 0.0363 % of ANNNNAAN 8-mers.

Take ACCTCAAA: the binding signal was 0.0155 % of ANNNNAAN 8-mers.

For the sequence ACACGAAC, the binding signal was 0.0167 % of ANNNNAAN 8-mers.

As to ATTCAAAT, the binding signal was 1.29 % of ANNNNAAN 8-mers.

Consider AACCGAAT, for which the binding signal was 0.0363 % of ANNNNAAN 8-mers.

With ACGGTAAA, the binding signal is 0.0524 % of ANNNNAAN 8-mers.

ACGTTAAT: the binding signal was 0.163 % of ANNNNAAN 8-mers.

Consider ACCGTAAC, for which the binding signal is 0.019 % of ANNNNAAN 8-mers.

With ACTAGAAG, the binding signal is 0.0316 % of ANNNNAAN 8-mers.

With ATAGCAAC, the binding signal is 0.0184 % of ANNNNAAN 8-mers.

On to ACGTAAAA, for which the binding signal is 0.0529 % of ANNNNAAN 8-mers.

In the case of AGTCGAAT, the binding signal was 0.0604 % of ANNNNAAN 8-mers.

With ATAGAAAG, the binding signal is 0.0598 % of ANNNNAAN 8-mers.

Consider ACTACAAT, for which the binding signal is 0.0282 % of ANNNNAAN 8-mers.

In the case of ACACTAAA, the binding signal is 0.0293 % of ANNNNAAN 8-mers.

Turning to AGGAAAAG, the binding signal is 0.08 % of ANNNNAAN 8-mers.

As to ACTCTAAT, the binding signal is 0.0604 % of ANNNNAAN 8-mers.

Turning to ACCTCAAT, the binding signal is 0.0196 % of ANNNNAAN 8-mers.

For another assay, the target named is POU1 (OCT1 POU domain);BOB1 (OBF1, OCA-B) (human;human, UniProt P14859;Q16633 260-458;1-256, |). Description: EMSA-SELEX-seq; with BOB1 (ternary complex band); 20 mM Tris-HCl pH 7.6, 140 mM NaCl, 10% glycerol, 0.5 mM EDTA, 0.05% Triton X-100, 0.1 mg/mL BSA, 0.1 mg/mL poly(dI-dC), 5 mM DTT, room temperature, 20 min; high values mean tight binding. Particulars: protein: recombinant;recombinant; copies: 1;1; dsDNA, one strand shown. Put shortly:
as §1
(A gel shift assay detects complexes by their altered migration in electrophoresis.)
As for ACCGTAAG, the binding signal was 0.0195 % of ANNNNAAN 8-mers.

Regarding ACGTCAAC, the binding signal is 0.0187 % of ANNNNAAN 8-mers.

AAGCAAAG: the binding signal was 0.125 % of ANNNNAAN 8-mers.

With AGGCTAAC, the binding signal is 0.0191 % of ANNNNAAN 8-mers.

Take AGAAAAAT: the binding signal is 0.0921 % of ANNNNAAN 8-mers.

Consider AGGGGAAC, for which the binding signal was 0.0355 % of ANNNNAAN 8-mers.

Regarding AAAACAAA, the binding signal is 0.262 % of ANNNNAAN 8-mers.

As to ACACTAAG, the binding signal is 0.0226 % of ANNNNAAN 8-mers.

Regarding ATTTGAAT, the binding signal was 1.92 % of ANNNNAAN 8-mers.

For AGAACAAT, the binding signal is 0.0293 % of ANNNNAAN 8-mers.

For AAGAAAAA, the binding signal is 0.105 % of ANNNNAAN 8-mers.

For ATGTCAAA, the binding signal was 0.0745 % of ANNNNAAN 8-mers.

Take ATAATAAC: the binding signal is 0.0496 % of ANNNNAAN 8-mers.

On to AAATGAAG, for which the binding signal was 0.186 % of ANNNNAAN 8-mers.

AGTGCAAC: the binding signal was 0.0113 % of ANNNNAAN 8-mers.

Consider AATTTAAT, for which the binding signal is 0.182 % of ANNNNAAN 8-mers.

With AGAGCAAC, the binding signal was 0.0137 % of ANNNNAAN 8-mers.

For the sequence ACTTGAAG, the binding signal is 0.0273 % of ANNNNAAN 8-mers.

As to ATCATAAA, the binding signal is 0.0425 % of ANNNNAAN 8-mers.

Regarding ACGGGAAT, the binding signal was 0.0574 % of ANNNNAAN 8-mers.

Turning to ATGAAAAA, the binding signal was 0.204 % of ANNNNAAN 8-mers.

For the sequence ACTGAAAA, the binding signal is 0.0328 % of ANNNNAAN 8-mers.

Regarding ACCTCAAA, the binding signal is 0.0191 % of ANNNNAAN 8-mers.

With ACACGAAC, the binding signal was 0.0121 % of ANNNNAAN 8-mers.

For the sequence ATTCAAAT, the binding signal is 1.57 % of ANNNNAAN 8-mers.

For the sequence AACCGAAT, the binding signal was 0.0324 % of ANNNNAAN 8-mers.

ACGGTAAA: the binding signal was 0.0507 % of ANNNNAAN 8-mers.

For ACGTTAAT, the binding signal is 0.073 % of ANNNNAAN 8-mers.

Regarding ACCGTAAC, the binding signal was 0.018 % of ANNNNAAN 8-mers.

Consider ACTAGAAG, for which the binding signal is 0.03 % of ANNNNAAN 8-mers.

For the sequence ATAGCAAC, the binding signal is 0.0207 % of ANNNNAAN 8-mers.

ACGTAAAA: the binding signal was 0.0823 % of ANNNNAAN 8-mers.

In the case of AGTCGAAT, the binding signal was 0.0468 % of ANNNNAAN 8-mers.

Take ATAGAAAG: the binding signal was 0.0546 % of ANNNNAAN 8-mers.

As to ACTACAAT, the binding signal was 0.0285 % of ANNNNAAN 8-mers.

For ACACTAAA, the binding signal was 0.0273 % of ANNNNAAN 8-mers.

For the sequence AGGAAAAG, the binding signal is 0.133 % of ANNNNAAN 8-mers.

In the case of ACTCTAAT, the binding signal was 0.0316 % of ANNNNAAN 8-mers.

For the sequence ACCTCAAT, the binding signal was 0.025 % of ANNNNAAN 8-mers.

For the origin of these results see PMC10812921, “Transcriptional Coactivator BOB1 (OBF1, OCA-B) Modulates the Specificity of DNA Recognition by the POU-Domain Factors OCT1 and OCT2 in a Monomeric Configuration”.
